# CendR NRP1 mod – modulators of CendR peptide binding to human neuropilin-1; O14786; FAM-RPARPAR peptide binding to NRP-1, fluorescence polarization; inhibition, % at 25 µM; 360,000 tested, 0.85% active; AID 602438;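 active = inhibition or corrected inhibition above about 18%, plus a signal ratio from 0.5 to 1.5, limit read from the data, passing the limit was not always enough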
# Target sequence (O14786 whole entry, looked up): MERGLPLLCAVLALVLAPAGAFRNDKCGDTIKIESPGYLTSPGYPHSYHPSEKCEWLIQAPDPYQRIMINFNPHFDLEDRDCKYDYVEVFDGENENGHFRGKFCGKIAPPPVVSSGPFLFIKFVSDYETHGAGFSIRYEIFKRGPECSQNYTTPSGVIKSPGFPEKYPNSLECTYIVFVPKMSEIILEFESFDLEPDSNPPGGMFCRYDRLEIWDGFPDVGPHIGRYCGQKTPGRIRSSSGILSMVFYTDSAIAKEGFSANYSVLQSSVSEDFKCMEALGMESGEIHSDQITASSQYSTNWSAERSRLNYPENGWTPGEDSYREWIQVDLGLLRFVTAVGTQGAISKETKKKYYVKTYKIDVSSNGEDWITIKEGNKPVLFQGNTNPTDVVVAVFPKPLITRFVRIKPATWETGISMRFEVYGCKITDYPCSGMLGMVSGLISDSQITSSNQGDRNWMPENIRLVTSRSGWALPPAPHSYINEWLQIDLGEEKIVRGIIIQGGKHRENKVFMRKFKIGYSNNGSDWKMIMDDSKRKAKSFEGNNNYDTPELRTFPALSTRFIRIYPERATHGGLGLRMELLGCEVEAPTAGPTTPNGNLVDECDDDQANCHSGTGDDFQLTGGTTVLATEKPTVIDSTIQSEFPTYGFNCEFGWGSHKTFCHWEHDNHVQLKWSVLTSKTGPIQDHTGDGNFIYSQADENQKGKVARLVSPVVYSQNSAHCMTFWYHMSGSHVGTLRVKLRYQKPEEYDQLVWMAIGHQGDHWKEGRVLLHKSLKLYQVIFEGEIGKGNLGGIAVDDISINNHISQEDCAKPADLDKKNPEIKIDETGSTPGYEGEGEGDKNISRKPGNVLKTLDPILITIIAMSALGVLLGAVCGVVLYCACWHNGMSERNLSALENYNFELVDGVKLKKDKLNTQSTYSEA
# HNF4A DNA FP – change in binding of human HNF4 alpha to DNA; activity change, % at 10 µM; HNF4a-FITC DNA binding, fluorescence polarization, 1 h; AID 1224865; 360,000 tested, 0.3% active; in the data active = activity change above about 30%, passing the limit was not always enough
# CTSL1 counter – counter-screen for PFM18AAP inhibitors: inhibitors of F. hepatica cathepsin L1. 300,000 tested, 0.49% active. recombinant F. hepatica cathepsin L1, Z-Leu-Arg-MCA fluorescence. inhibition, % at 5.96 µM. AID 1906;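 active = inhibition above the mean of all tested compounds plus 3 SD, set per screening campaign, cut at about 17% in these data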;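 also: 0% = plate median of test compound wells and 100% = 1 µM Z-Phe-Ala-diazomethylketone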
# TPT1 inh – blocks Candida albicans tRNA 2'-phosphotransferase; recombinant caTPT1, FP RNA substrate dephosphorylation; inhibition, % at 5 µM; 300,000 tested, 0.81% active; AID 1962;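 active = inhibition above the mean of all tested compounds plus 3 SD, set per screening campaign, cut at about 24% in these data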;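 also: plate controls were DMSO alone for no effect and ferristatin control at 100 nM for full effect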
# Rpn11 block – Rpn11 (human) deubiquitinase inhibition; inhibition, % at 20 µM; O00487; 360,000 tested, 0.59% active; human 26S proteasome, Ub4-pepOG fluorescence polarization; 20S core pre-blocked with epoxomicin;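 active = inhibition at 20 µM, scaled to each plate's controls, above about 33%, limit read from the data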
# PHOSPHO1 inh – PHOSPHO1 (human) inhibition | recombinant PHOSPHO1, absorbance phosphatase assay | inhibition, % at 13.3 µM | 290,000 tested, 1.1% active; in the data active = inhibition above about 60%
# * hit, by the source's call; · = no result given. An excerpt weighted towards active compounds, which were near 3.3% of everything screened.
SMILES,CendR NRP1 mod,HNF4A DNA FP,CTSL1 counter,TPT1 inh,Rpn11 block,PHOSPHO1 inh
O=C(CCc1nc2sc3c(c2c(=O)[nH]1)CCCC3)NCCc1ccc(Cl)cc1,-17.6,13.0,·,·,39.1,·
CC(OC(=O)COc1cccc2c1OC(C)(C)C2)C(=O)Nc1ccc(S(N)(=O)=O)cc1 (centres undefined),0.1,2.1,-5.3,-3.5,3.4,·
Cc1cccc(-n2c(=O)[nH]c3c(C(N)=O)nc(C(C)C)nc32)c1,-11.2,0.1,17.5*,-0.9,13.0,1.5
CCOC(=O)c1c(NC(=O)COC(=O)c2ccccn2)sc2c1CCC2,2.5,-3.6,-1.9,-1.5,1.8,-34.5
O=C(NCc1ccc(F)cc1)c1cc(C2CCCCN2C(=O)CCCc2ccccc2)on1 (centres undefined),49.3*,2.0,·,·,-2.2,·
O=C(Nc1ccc2oc(-c3ccncc3)nc2c1)c1ccc([N+](=O)[O-])o1,5.6,-2.6,23.0*,0.1,-5.5,27.5
C[C@@]12CCC3[C@@](CCC4[C@@]3(C)CCC[C@@]4(C)C(=O)Nc3ccc(Cl)cc3)(CC1=O)C2 (some centres undefined),26.5*,2.0,·,·,-3.1,·
CCOC(=O)c1c(-c2ccco2)csc1NC(=O)COC(=O)c1cnccn1,-18.6,-12.6,39.8*,7.8,-10.4,·
CCOC(=O)c1nc(C)nc(Sc2n[nH]c(-c3ccc(C(C)(C)C)cc3)n2)c1C,0.5,-0.9,-5.3,-2.3,4.7,29.8
COc1ccc(NC(=O)/C(C#N)=C\c2ccc(OCc3ccc(C(=O)O)cc3)c(OC)c2)cc1,-38.6,5.7,3.3,0.7,9.2,70.5*
Cc1ccc(CN2C(=O)C(F)(F)Oc3ccccc32)cc1,-6.0,-3.9,·,·,0.6,·
COCCNC(=O)C1CC(c2ccc(C(F)(F)F)cc2)=NO1 (centres undefined),27.9*,0.0,0.1,-5.0,-5.0,·
CCOC(=O)C1=C(C)NC(SCC(=O)Nc2nc(C)cs2)=C(C#N)C1c1cccs1 (centres undefined),·,·,1.8,0.3,·,76.4*
CNC(=O)NC(=O)CSc1cccc(C(F)(F)F)c1,38.0*,2.6,-2.5,2.4,-3.9,-11.4
COC(=O)c1ccc(NC(=O)C(=O)NCC2CCCO2)cc1 (centres undefined),-11.3,2.8,16.7*,3.3,3.1,7.4
Cc1c(C(=O)Nc2ccccn2)sc2nc3n(c(=O)c12)CCC3,-13.8,5.0,0.6,7.7,10.0,12.5
O=C(COC(=O)C1=COCCO1)Nc1ccc(OC(F)F)cc1,27.1*,-2.5,-7.8,0.6,-0.3,-7.1
O=C(Nc1ccc(F)cc1F)N1CCN(C/C=C/c2ccccc2)CC1,5.0,-0.4,2.1,-0.4,-5.2,-1.3
O=C1c2ccccc2C(=O)C1c1ccnc2ccccc12,-25.1,8.7,0.6,10.7,13.7,-1.2
C#CCOCCOCCOCCNc1nc(N2CCN(C(=O)CCCCCCCCCCNC(=O)[C@@H](CCSC)n3cc(CCO)nn3)CC2)nc(N2CCN(C(=O)CCCCCCCCCCNC(=O)[C@H](CCCN=C(N)N)n3cc(C[C@@H](C)CC)nn3)CC2)n1,20.9*,256.7,4.3,-2.0,117.5*,·
NC(=O)CN1CCOCCOCCN(CC(N)=O)CCOCCOCC1,-4.8,-0.3,0.5,-2.9,-9.3,1.7
Cc1cccc(C)c1NC(=O)CN1CCN(C(=O)c2ccc(OCc3cn4ccccc4n3)cc2)CC1,29.7*,-0.9,·,·,5.5,·
O=C(NCC(F)(F)F)c1ccc(S(=O)(=O)Nc2ccccc2N2CCCC2)cc1,-48.2,26.6,·,·,91.4*,·
COc1ccccc1Cc1c(-c2ccc(Cl)cc2)nc2c(C)cc(Br)cn12,-33.2,11.0,·,·,26.6,·
Cc1cc2oc(=O)cc(CN(C)Cc3ccccc3Cl)c2cc1C,2.0,0.6,2.4,0.3,-3.2,41.6
SMILES,CendR NRP1 mod,HNF4A DNA FP,CTSL1 counter,TPT1 inh,Rpn11 block,PHOSPHO1 inh
COc1ccc(-c2n[nH]c(=S)n2CC(C)C)cc1,-4.1,-2.2,1.6,-7.7,-9.9,96.9*
COC(=O)CCC(=O)Nc1sc(C)c(C)c1C(N)=O,-6.0,0.8,0.1,-2.9,-3.5,90.1*
Cc1ccc(NC(=O)CSc2nccc(=O)[nH]2)c(S(=O)(=O)N2CCOCC2)c1,16.9,-1.7,-2.5,-1.0,-22.5,63.6*
Cc1cccc(NC(=O)c2ccc(Cn3cc(C(F)(F)F)ccc3=O)cc2)c1,4.4,5.7,2.4,-0.6,4.4,64.6*
COc1cc(-c2cc(-c3ccccc3)nc(SCC(=O)O)c2C#N)cc(OC)c1OC,-10.2,4.5,1.7,1.0,2.6,32.6
Cc1ccc(CSCc2ccc(C(=O)O)o2)cc1,5.5,-1.4,1.4,0.7,8.8,20.3

# Source: PubChem
